In ChEMBL document CHEMBL5724796, “Tm Shift (DSF) assay results for EUbOPEN Chemogenomics Library” (2024) one finds ΔTm data, which are given here for eleven molecules.

Residues, ends and D or L forms follow the SMILES beside them.

Common to all, as to details: Compound concentration 20.0 uM
Assay [1] concerns the target Tyrosine-protein kinase ABL1 (Homo sapiens) (UniProt P00519).
Assay [2] deals with Bromodomain-containing protein 4 (Homo sapiens) (UniProt O60885).
In assay [3] the target is Cyclin-dependent kinase 2 (Homo sapiens) (UniProt P24941).
Assay [4] has as its target Casein kinase I isoform delta (Homo sapiens) (UniProt P48730).
Assay [5] concerns the target Glycogen synthase kinase-3 beta (Homo sapiens) (UniProt P49841).
The target in assay [6] is Mitogen-activated protein kinase 1 (Homo sapiens) (UniProt P28482).
For assay [7], the target named is T1, Aurora kinase A (Homo sapiens) (UniProt O14965).
T1 sequence (whole entry): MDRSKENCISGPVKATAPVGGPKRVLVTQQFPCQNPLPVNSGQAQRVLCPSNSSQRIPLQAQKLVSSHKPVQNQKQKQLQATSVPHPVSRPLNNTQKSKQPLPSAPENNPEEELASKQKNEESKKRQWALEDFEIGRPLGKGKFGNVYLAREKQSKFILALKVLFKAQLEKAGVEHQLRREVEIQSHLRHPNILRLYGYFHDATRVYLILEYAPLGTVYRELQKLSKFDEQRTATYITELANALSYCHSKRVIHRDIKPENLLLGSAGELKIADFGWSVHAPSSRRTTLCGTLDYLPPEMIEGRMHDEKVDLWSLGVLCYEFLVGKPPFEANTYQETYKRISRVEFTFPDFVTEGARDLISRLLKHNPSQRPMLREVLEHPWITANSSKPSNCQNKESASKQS

Assay [8] has as its target T2, Transcription intermediary factor 1-alpha (Homo sapiens) (UniProt O15164).
T2 sequence (whole entry): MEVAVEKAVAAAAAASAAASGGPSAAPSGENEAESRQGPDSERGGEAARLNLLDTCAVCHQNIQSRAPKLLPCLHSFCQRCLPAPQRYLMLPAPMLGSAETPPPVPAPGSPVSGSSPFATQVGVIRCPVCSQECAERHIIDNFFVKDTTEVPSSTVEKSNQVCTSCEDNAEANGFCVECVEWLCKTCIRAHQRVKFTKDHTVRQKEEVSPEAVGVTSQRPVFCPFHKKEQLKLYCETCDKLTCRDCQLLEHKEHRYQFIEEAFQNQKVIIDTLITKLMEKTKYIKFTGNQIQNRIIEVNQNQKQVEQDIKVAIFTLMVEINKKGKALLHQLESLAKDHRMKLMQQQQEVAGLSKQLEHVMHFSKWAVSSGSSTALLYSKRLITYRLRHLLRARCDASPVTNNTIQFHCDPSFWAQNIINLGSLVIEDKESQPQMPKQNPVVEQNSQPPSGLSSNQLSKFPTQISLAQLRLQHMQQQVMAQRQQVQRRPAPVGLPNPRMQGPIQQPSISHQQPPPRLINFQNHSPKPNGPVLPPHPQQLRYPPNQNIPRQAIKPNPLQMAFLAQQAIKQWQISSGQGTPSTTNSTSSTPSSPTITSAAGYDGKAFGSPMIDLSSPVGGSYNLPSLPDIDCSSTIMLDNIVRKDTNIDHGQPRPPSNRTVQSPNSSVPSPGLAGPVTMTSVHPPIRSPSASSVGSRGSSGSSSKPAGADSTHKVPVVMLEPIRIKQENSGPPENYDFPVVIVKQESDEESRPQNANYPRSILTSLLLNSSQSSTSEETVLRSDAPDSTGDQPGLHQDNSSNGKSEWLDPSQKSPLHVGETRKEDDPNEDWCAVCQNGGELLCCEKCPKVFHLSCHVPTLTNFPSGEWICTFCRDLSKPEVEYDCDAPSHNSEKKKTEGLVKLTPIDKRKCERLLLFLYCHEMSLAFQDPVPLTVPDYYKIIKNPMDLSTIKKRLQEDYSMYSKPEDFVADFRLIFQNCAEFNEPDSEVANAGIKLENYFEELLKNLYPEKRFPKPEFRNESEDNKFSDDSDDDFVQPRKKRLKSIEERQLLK

Sequence of Mitogen-activated protein kinase 1 (Homo sapiens) (P28482 whole entry): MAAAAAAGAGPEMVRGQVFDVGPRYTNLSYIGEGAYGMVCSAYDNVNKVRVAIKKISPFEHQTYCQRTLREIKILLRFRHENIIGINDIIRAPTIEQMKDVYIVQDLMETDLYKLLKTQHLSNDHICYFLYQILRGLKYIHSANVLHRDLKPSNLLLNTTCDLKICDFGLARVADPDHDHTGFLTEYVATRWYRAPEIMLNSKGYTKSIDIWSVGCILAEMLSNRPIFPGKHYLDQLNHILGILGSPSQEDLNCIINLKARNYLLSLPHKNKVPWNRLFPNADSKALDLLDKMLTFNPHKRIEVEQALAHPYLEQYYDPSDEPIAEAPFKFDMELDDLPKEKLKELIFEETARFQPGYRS
Sequence of Tyrosine-protein kinase ABL1 (Homo sapiens) (P00519 whole entry): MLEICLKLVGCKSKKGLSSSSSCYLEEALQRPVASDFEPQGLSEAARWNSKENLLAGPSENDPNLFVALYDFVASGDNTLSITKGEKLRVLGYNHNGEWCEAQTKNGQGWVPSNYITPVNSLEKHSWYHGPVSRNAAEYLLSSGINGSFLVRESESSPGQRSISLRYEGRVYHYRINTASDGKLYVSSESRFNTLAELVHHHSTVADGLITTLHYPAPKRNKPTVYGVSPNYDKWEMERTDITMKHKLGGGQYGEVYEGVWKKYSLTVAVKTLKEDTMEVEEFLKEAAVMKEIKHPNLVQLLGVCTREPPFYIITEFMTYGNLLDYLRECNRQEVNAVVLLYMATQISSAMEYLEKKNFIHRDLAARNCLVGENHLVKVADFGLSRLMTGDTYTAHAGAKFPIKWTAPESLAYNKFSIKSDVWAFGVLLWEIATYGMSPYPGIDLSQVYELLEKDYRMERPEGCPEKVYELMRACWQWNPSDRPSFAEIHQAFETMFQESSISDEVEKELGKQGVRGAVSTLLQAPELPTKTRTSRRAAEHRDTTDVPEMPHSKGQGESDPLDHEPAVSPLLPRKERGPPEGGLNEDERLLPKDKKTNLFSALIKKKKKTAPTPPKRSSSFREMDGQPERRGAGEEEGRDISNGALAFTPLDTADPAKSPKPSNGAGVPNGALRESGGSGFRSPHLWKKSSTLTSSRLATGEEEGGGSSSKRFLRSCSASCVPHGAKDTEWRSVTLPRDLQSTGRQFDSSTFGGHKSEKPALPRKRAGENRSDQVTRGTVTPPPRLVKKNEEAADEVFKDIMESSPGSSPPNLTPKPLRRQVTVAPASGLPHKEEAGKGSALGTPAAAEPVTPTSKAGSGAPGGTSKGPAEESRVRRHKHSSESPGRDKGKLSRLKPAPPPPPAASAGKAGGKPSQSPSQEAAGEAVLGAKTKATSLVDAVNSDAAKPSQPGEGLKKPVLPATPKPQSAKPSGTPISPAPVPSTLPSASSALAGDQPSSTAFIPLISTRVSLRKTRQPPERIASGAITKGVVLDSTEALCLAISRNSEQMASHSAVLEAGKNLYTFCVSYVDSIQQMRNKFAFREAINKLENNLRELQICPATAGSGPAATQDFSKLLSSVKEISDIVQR
Sequence of Casein kinase I isoform delta (Homo sapiens) (P48730 whole entry, looked up, canonical isoform): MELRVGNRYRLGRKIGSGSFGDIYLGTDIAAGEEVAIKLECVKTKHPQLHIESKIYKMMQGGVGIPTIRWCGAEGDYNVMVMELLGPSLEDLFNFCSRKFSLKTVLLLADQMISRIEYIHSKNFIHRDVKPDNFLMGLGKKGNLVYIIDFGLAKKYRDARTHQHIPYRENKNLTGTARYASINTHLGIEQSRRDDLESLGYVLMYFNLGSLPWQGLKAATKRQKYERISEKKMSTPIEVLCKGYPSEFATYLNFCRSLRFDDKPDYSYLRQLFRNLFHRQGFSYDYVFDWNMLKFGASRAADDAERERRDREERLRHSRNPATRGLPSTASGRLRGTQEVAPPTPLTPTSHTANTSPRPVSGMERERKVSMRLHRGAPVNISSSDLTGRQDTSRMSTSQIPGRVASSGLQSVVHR
Sequence of Glycogen synthase kinase-3 beta (Homo sapiens) (P49841 whole entry, looked up): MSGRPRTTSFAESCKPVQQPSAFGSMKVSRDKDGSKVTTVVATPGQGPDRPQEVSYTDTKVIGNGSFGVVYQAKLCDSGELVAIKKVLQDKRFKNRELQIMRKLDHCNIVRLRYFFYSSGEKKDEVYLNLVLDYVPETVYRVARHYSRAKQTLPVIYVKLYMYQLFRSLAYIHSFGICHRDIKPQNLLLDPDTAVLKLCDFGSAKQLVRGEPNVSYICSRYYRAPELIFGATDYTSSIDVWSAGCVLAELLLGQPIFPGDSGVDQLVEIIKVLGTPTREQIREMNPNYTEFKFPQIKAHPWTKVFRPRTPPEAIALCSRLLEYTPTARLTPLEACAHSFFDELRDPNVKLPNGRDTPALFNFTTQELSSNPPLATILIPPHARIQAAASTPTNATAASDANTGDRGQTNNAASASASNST

As for `CS(=O)(=O)N1CCN(C(=O)c2cnc3ccc(Cl)cc3c2-c2ccc(C3(C#N)CC3)cc2)CC1`, the ΔTm (commonly the change in melting temperature against a reference sample) in assay [1] is 0.55 °C; in assay [2], -2.94 °C; in assay [3] it was 0.81 °C; in assay [4], 0.96 °C; in assay [5] it was 4.93 °C; in assay [6], 0.97 °C. Moreover, the ΔTm in assay [7] was -2.24 °C; in assay [8] it was -1.2 °C.
`NC(=O)c1cccc(NC(=O)CCC(=O)NCCc2cn(CCNS(=O)(=O)c3cccc(C(=O)O)c3)nn2)c1`: the ΔTm in assay [1] is 0.47 °C; in assay [2], -2.59 °C; in assay [3], -0.69 °C; in assay [4], 0.02 °C; in assay [5] it was -1.06 °C; in assay [6] it was -1.68 °C. In addition, the results for the shift in melting temperature (ΔTm) in assay [7] and in assay [8] were -2.28 °C and -0.11 °C, respectively.
With `CCN1C(C)(C)CC(Oc2ccc(C(=O)Nc3ccc(NC(=O)Nc4cc(C(C)(C)C)on4)cc3)nc2)CC1(C)C`, the ΔTm was 1.14 °C in assay [1]; -1.48 °C in assay [2]; 0.38 °C in assay [3]; 0.21 °C in assay [4]; 0.25 °C in assay [5]; -3.48 °C in assay [6]. For the same molecule, the values for the ΔTm in assay [7] and in assay [8] were 0.68 °C and -0.32 °C, respectively.
On to `O=C(O)/C(S)=C/c1c[nH]c2ccc(F)cc12`, for which the ΔTm in assay [1] is -1 °C; in assay [2], -4.6 °C; in assay [3], -0.97 °C; in assay [4], 0.7 °C; in assay [5] it was -0.98 °C; in assay [6] it was 0.11 °C. In addition, the ΔTm was 0.25 °C in assay [7] and -2.02 °C in assay [8].
Take `CC(=O)N[C@H](C(=O)N[C@@H](CC(=O)O)C(=O)N[C@H](C(=O)N[C@@H](C)C(=O)N[C@H](C=O)CC(=O)O)C(C)C)C(C)C` (Ac-VDVAD-aldehyde): the ΔTm was 0.62 °C in assay [1]; -2.7 °C in assay [2]; -0.17 °C in assay [3]; -0.1 °C in assay [4]; 0.07 °C in assay [5]; 0 °C in assay [6]. The ΔTm is -1.39 °C in assay [7] and -0.67 °C in assay [8].
`COCCOCCn1nc2c(c1C)-c1c(Cl)ccc3c1c(C)c(C(=O)O)n3CCCOc1cc(cc3c(F)c(Cl)ccc13)CCc1cc(nn1C)CSC2`: the ΔTm in assay [1] was -1.69 °C; in assay [2] it was -3.74 °C; in assay [3] it was -3.85 °C; in assay [4], -0.76 °C; in assay [5] it was 0 °C; in assay [6] it was -1.31 °C. Moreover, the ΔTm was 0.82 °C in assay [7] and -3.03 °C in assay [8].
As for `C[C@@H]1CN(c2nccc(Nc3ccc4c(c3)n(CCC(C)(C)O)c(=O)n4C)n2)C[C@H](C)C1(F)F`, the ΔTm is 1.46 °C in assay [1]; -1.76 °C in assay [2]; 3.21 °C in assay [3]; -0.23 °C in assay [4]; -0.32 °C in assay [5]; -7.23 °C in assay [6]. The ΔTm in assay [7] was -2.03 °C; in assay [8], -1.14 °C.
`CN(CC[C@@H](Oc1ccc(-c2ccccc2)cc1)c1ccc(F)cc1)CC(=O)O`: the ΔTm was 0.28 °C in assay [1]; -0.22 °C in assay [2]; -0.22 °C in assay [3]; 0.15 °C in assay [4]; -0.98 °C in assay [5]; 0.32 °C in assay [6]. Moreover, the ΔTm in assay [7] is -1.2 °C; in assay [8], 2.77 °C.
Turning to `O=C(Nc1cc(C(F)F)ns1)Nc1cc(F)ncc1CO`, the ΔTm in assay [1] is 0.52 °C; in assay [2], -1.44 °C; in assay [3], 0.5 °C; in assay [4], -0.49 °C; in assay [5], 1.08 °C; in assay [6], 0.14 °C. The ΔTm in assay [7] is -1.82 °C; in assay [8] it was 0.59 °C.
On to `COC[C@H](NC(=O)c1ccn(S(C)(=O)=O)c1)C(=O)Nc1nc(-c2cccc(-c3ccn(C)n3)c2)cs1`, for which the ΔTm in assay [1] was 0.67 °C; in assay [2], -0.81 °C; in assay [3], 0.17 °C; in assay [4], 0.35 °C; in assay [5] it was -3.25 °C; in assay [6], 0.35 °C. Besides, the shift in melting temperature (ΔTm) in assay [7] was -2.2 °C; in assay [8], -1.12 °C.
Regarding `CC(C)c1cnc(CSc2cnc(NC(=O)C3CCNCC3)s2)o1`, the ΔTm was 0.26 °C in assay [1]; -1.43 °C in assay [2]; 6.28 °C in assay [3]; 1.43 °C in assay [4]; 7.03 °C in assay [5]; -0.12 °C in assay [6]. In addition, the shift in melting temperature (ΔTm) was 3.08 °C in assay [7] and -0.84 °C in assay [8].
